High-throughput results from PubChem BioAssay.
GLS inhibitor = qHTS for Inhibitors of Glutaminase (GLS) | Glutaminase kidney isoform, mitochondrial (Homo sapiens), O94925 | GLS enzymatic activity, qHTS titration | Potency, µM (top dose mostly 45.5 µM), for inactives: at the highest dose activity change, negative = inhibition, actives largely listed as inhibitors | actives 0.21% (n = 410,000) | AID 624170, 2012; further: on the % scale 0 is the no-effect control and ±100 the full control effect
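hKGA; 45 mM KH2PO4 pH 8.2 + 0.02% Tween-20; cpd via pin tool; 1 mM Gln soln; GluOx/HRP/Amplex Red; RT 30 min; fluor. t0 & final.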
G9a inh = qHTS Assay for Inhibitors of Histone Lysine Methyltransferase G9a | G9a H3K9 monomethylation, AlphaScreen, 2 h | Potency, µM (top dose mostly 102 µM), for the others: at the highest dose activity, negative = inhibition, hits mostly inhibitors | actives 8.8% (n = 350,000) | AID 504332, 2011; further: on the % scale 0 is the no-effect control and ±100 the full control effect; nearly all actives have a fitted effect of over 75% in size
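Quantitative HTS format: methyltransferase activity on a biotin-tagged H3K9 peptide is measured by AlphaScreen, using a rabbit anti-monomethyl-H3K9 antibody with streptavidin donor and anti-IgG acceptor beads. Final levels are 20 nM enzyme, 500 nM peptide, 20 uM SAM; 2 h RT.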
L3MBTL1 inh = qHTS Assay for the Inhibitors of L3MBTL1; Lethal(3)malignant brain tumor-like protein 1 (Homo sapiens), Q9Y468; AlphaScreen L3MBTL1–H3K9me1 peptide binding; Potency, µM (top dose mostly 57.1 µM), without a hit: top-dose activity, negative = inhibition, hits mostly inhibitors; actives 0.66% (n = 230,000); AID 485360, 2010; further: on the % scale 0 is the no-effect control and ±100 the full control effect; nearly all actives have a fitted effect of over 60% in size
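AlphaScreen proximity signal between nickel-chelate acceptor and streptavidin donor beads (final 10 ug/mL) reports binding of 50 nM L3MBTL1 to 75 nM biotin-H3 K9me1 peptide; complex incubated with compounds 30 min at room temperature; cefsulodin titration as control.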
HP1b chromo inh = HTS for Inhibitors of HP1-beta Chromodomain Interactions with Methylated Histone Tails. Chromobox protein homolog 1 (Homo sapiens), P83916. AlphaScreen HP1-beta / biotin-H3K9me3 peptide binding. Potency, µM (doses to about 114 µM), without a hit: at the top dose activity change, negative = inhibition, hits mostly inhibitors. actives 0.56% (n = 390,000). AID 540317, 2011; further: nearly all actives have a fitted effect of over 70% in size
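Compound inhibition of the preformed complex between 50 nM HP1-beta and 50 nM biotinylated H3K9me3 peptide was read by AlphaScreen. Buffer was PBS pH 7.4 with 0.01% Tween-20. Incubations ran 30 min at room temperature, with 10 ug/mL donor/acceptor beads.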
BAZ2B block = qHTS Assay for Inhibitors of BAZ2B | Bromodomain adjacent to zinc finger domain protein 2B (Homo sapiens), Q9UIF8 | AlphaScreen BAZ2B-H3K14Ac peptide displacement | Potency, µM (series often up to 114 µM), for the others: at the top dose activity change, negative = inhibition, most hits filed as inhibitors | actives 4.4% (n = 360,000) | AID 504333, 2011; further: on the % scale 0 is the no-effect control and ±100 the full control effect; nearly all actives have a fitted effect of over 60% in size
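Inhibition is scored as reduced AlphaScreen emission. The BAZ2B/b-H3(5-23)K14Ac complex (50 nM each) in PBS pH 7.4, 0.01% Tween-20 meets compound (up to 110 uM) for 30 min at RT before bead addition.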
JMJD2A Tudor = qHTS Assay for Inhibitors of JMJD2A-Tudor Domain; AlphaScreen JMJD2A-Tudor / H3K4me3 peptide binding; Potency, µM (highest dose often 114 µM), inactives show top-dose activity change, negative = inhibition, usual class: inhibitors; actives 4.4% (n = 390,000); AID 504339, 2011; further: on the % scale 0 is the no-effect control and ±100 the full control effect; nearly all actives have a fitted effect of over 50% in size
* hit, by the source's call; ? = inconclusive; nt = no result shown; ! = not confirmed by another sample; [ ] = another dose, or the depositor's remark. Shown are actives, neighbours in structure and some others; about 10% of the full set was active somewhere. The call rests on the fitted dose curve; in most records, active means well fitted curve in the direction sought with a large enough effect; inconclusive means small, poorly fitted or top-dose-only effect, or another doubt; inactive means no such curve, though single readings can be large; an effect the other way counts as inactive or inconclusive. Potency means the concentration at half of the fitted maximal effect.

SMILES	GLS inhibitor	G9a inh	L3MBTL1 inh	HP1b chromo inh	BAZ2B block	JMJD2A Tudor
Cc1ccc2nc(NC(=O)COC(=O)c3ccc(Br)o3)sc2c1	6.9%	?	-39.8%	9.9%	42.7%	44.7µM*
Cc1c(Cl)cnn1CC(=O)NC1C(=O)N2C(C(=O)O)=C(CSc3nnnn3C)CSC12 (configuration not stated)	-23.6%	?	nt	36.6%	56.2µM*	-15.9%
COc1ccc(NN=Nc2nc3c([nH]2)c(=O)n(C)c(=O)n3C)cc1	33.9%	nt	-4.9%	4.47µM*	56.2µM*	8.91µM*
COc1ccc(CN2CCNC(=O)C2CC(=O)N(C)CCC2CCOCC2)cc1OC (configuration not stated)	4.4%	70.8µM*	nt	17.0%	-15.9%	-22.6%
COc1ccc(N2C(=O)CC(N(C)CCc3ccc(OC)c(OC)c3)C2=O)cc1 (configuration not stated)	-2.3%	nt	3.0%	35.1%	-3.4%	-13.7%
CCc1cc2c(SCc3nc4sc(C(C)=O)c(C)c4c(=O)[nH]3)ncnc2s1	-7.4%	20µM*	-10.6%	29.7%	-13.6%	?
COc1cc(CN2CCN(S(=O)(=O)c3ccccc3)CC2)cc(OC)c1O	71.4%	10µM*	nt	32.1%	-1.5%	7.6%
C=CCN1C=CC(=O)[C@@H](O)[C@H]1c1ccccc1Br	-2.1%	nt	nt	34.0%	nt	4.3%
CCCOc1ccc(Cc2nn[nH]n2)cc1	5.4%	50.1µM*	-4.5%	43.8%	-15.0%	-4.1%
COc1ccc(CN2CCN(C(=O)c3cccc4ccccc34)CC2)cc1Br	-0.9%	28.2µM*	-6.5%	-16.9%	50.1µM*	17.8µM*
Cc1cc2c(s1)c1cnn(Cc3c(F)c(F)cc(F)c3F)c(=O)c1n2C	nt	nt	nt	nt	nt	-13.0%
CCC1Oc2ccc(C)cc2N(CC(=O)NCc2ccc(F)cc2)C1=O (configuration not stated)	5.2%	2.9%[59 µM]	nt	24.2%	-0.1%	-8.3%
Cc1ccc(/C(O)=C2/C(=O)C(=O)N(c3ccccn3)C2c2ccc([N+](=O)[O-])cc2)cc1 (configuration not stated)	7.5%	70.8µM*	-6.8%	6.4%	4.4%	-31.6%
Cc1cccc(CS(=O)(=O)c2nnc([C@H](Cc3ccccc3)NC(=O)OC(C)(C)C)o2)c1	-6.3%	10µM*	nt	66.8%	3.5%	-3.8%
COc1ccc(-c2ccc(SCC(=O)c3ccc(F)cc3)nn2)cc1OC	-2.0%	35.5µM*	-0.9%	13.8%	3.9%	-11.2%
COCCNC(=O)C(c1ccc(C)o1)N(Cc1ccc(OC)cc1)C(=O)Cn1nnc2ccccc21 (configuration not stated)	-14.4%	-6.7%[59 µM]	0.2%	32.8%	-24.5%	0.0%
Clc1ccccc1N1CCN(Cc2c[nH]c3ccccc23)CC1	-1.3%	nt	nt	?	nt	20µM*
COCCN=c1scc(-c2cccs2)n1/N=C/c1ccc(O)c(O)c1O	?	5.62µM*	?	?	35.5µM*	8.91µM*
Cc1ccc(OCc2nc(-c3ccccn3)n[nH]2)cc1	1.9%	70.8%[59 µM]	nt	50.7%	3.98µM*	20µM*
COc1ccc(-n2c(=O)c3ccccc3n(CC(=O)NCCc3ccc(OC)c(OC)c3)c2=O)cc1	1.0%	3.8%[59 µM]	nt	7.4%	-1.1%	3.8%
CCC(C)Sc1cc(-c2nc3ccccn3c2NC2CCCCC2)ccc1OC (configuration not stated)	?	8.6%[2.33 µM]	-10.2%	3.5%	?	79.4µM*
CN(C)CCC=C1c2ccccc2C=Cc2ccccc21	-3.6%	14.1µM*!	-6.9%	38.0%	-20.2%	-25.5%
Cc1ccc2nc(N(CCCN(C)C)C(=O)c3ccc(S(=O)(=O)N(C)C)cc3)sc2c1	14.0%	?	-8.6%	17.6%	-11.2%	-3.5%
CC1(C)CC(=O)c2cc(-c3nc(-c4ccc(Cl)cc4)cs3)c(=O)n(-c3cccc(F)c3)c2C1	0.1%	-48.0%[59 µM]	nt	53.1%	17.3%	28.0%
O=C1c2ccccc2-c2onc3c(N4CCN(C5CCCCC5)CC4)cc(NCCO)c1c23	-10.6%	-43.1%[59 µM]	nt	?	31.6µM*	?
SMILES	GLS inhibitor	G9a inh	L3MBTL1 inh	HP1b chromo inh	BAZ2B block	JMJD2A Tudor
CCCC(c1nnnn1CS(=O)(=O)c1ccc(C)cc1)N1CCN(C2CCCC2)CC1 (configuration not stated)	8.0%	50.1µM*	nt	-13.6%	-25.0%	?
Clc1ccc(N=c2ssnc2Cl)cc1	78.5%	1.58µM*	-19.2%	?	39.8µM*	50.1µM*
CN1CCN(c2ccc(NC(=O)c3ccc(-c4ccc(Br)cc4)o3)cc2)CC1	-0.3%	31.6µM*	-24.2%[11.4 µM]	?	25.1µM*	35.5µM*
O=C(Cn1cnc([N+](=O)[O-])n1)c1ccccc1	4.7%	nt	4.0%	7.2%	3.7%	-14.0%
CCN(CC)C(=O)c1sc(N)c(C(=O)OC(C)C)c1C	7.3%	11.2µM*	18.6%[11.4 µM]	-12.3%	6.2%	-22.9%
COc1ccc(CCn2c3c(c(=O)[nH]c2=O)C(NC(=O)c2ccc(C(C)(C)C)cc2)(C(F)(F)F)C(=O)N3)cc1OC (configuration not stated)	-1.6%	-36.7%[59 µM]	nt	27.7%	-6.5%	-6.0%
C=CCn1c(SCC#N)nc2cc(Cl)ccc2c1=O	nt	nt	nt	28.0%[57 µM]	nt	4.6%[57.1 µM]
COc1ccccc1Nc1nc(-c2sc(NC(=O)C(C)(C)C)nc2C)cs1	9.9%	?	-6.5%	-28.6%	?	63.1µM*
COc1ccccc1Cn1c(=S)[nH]c2ccccc2c1=O	20µM*	15.1%	nt	68.4%	-1.3%	-9.1%
C=CCNCCOc1c(C)cc(C)cc1Cl	-0.2%	-7.9%[59 µM]	15.6%	36.4%	8.0%	-2.1%[57.1 µM]
O=S(=O)(c1ccc(Cl)cc1)c1nc(-c2ccccc2Br)oc1N1CCOCC1	0.0%	-42.8%[59 µM]	nt	-6.0%	?	?
COc1ccccc1N1CCN(C(=O)C(CCSC)NS(=O)(=O)c2ccc3c(c2)oc(=O)n3C)CC1 (configuration not stated)	0.6%	16.3%[59 µM]	nt	17.7%	16.5%	-16.0%
Cc1ccc(N2C(=O)CS(=O)(=O)C23C(=O)N(Cc2ccccc2F)c2ccccc23)cc1Cl (configuration not stated)	3.4%	-37.1%[59 µM]	nt	21.8%	-10.9%	-6.5%
Cc1cc(C)cc(C(=O)N2CC(=O)Nc3ccccc32)c1	-0.2%	-1.0%[59 µM]	nt	26.5%	?	-8.2%
Cc1ccc(NC(=O)CCc2nnc3n(CC(C)C)c(=O)c4ccccc4n23)cc1C	-2.0%	-0.8%[59 µM]	nt	7.3%	1.0%	-14.2%
